Measurements: PubChem BioAssay (EPA / NIEHS)
Records with an inconclusive call do not appear. Active and inactive are the calls of the source. How the source made its calls, unless noted: active means hit-call score of the fitted dose curve at least 0.9, where 1 is the maximum; inactive means score below 0.9.

Assays:
[1] = biological target: Retinoic acid receptor alpha (Homo sapiens) (UniProt P10276); test: ATG_RARa_TRANS: Attagene TRANS-FACTORIAL HepG2 Assay for human Retinoic Acid Receptor alpha (RARa) (AID 2283005; active means hit-call score of the fitted dose curve at least 0.9, where 1 is the maximum)
Retinoic acid receptor alpha (Homo sapiens), sequence (P10276 whole entry, looked up, the tested form may be a part): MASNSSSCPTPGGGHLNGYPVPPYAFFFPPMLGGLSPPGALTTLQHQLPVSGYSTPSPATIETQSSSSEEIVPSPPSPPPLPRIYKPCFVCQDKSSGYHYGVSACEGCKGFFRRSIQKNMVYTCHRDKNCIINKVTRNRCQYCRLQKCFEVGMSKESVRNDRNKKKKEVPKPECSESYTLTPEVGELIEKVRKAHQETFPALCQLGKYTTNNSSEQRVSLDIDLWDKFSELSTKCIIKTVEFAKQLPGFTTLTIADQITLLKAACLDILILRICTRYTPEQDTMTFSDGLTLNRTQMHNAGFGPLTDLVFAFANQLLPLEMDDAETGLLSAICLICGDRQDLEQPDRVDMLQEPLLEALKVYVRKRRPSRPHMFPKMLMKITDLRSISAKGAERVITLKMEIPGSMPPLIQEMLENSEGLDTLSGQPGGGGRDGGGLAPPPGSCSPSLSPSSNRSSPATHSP
Procedure, shortened: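 Reporter transcripts, measured by RT-PCR with fluorescent labeling and capillary electrophoresis after 24 h dosing, reflect activity of an exogenous human RARa–GAL4 fusion in transiently transfected HepG2. Fitted for increase relative to DMSO.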

[2] = BSK_3C_Proliferation: Cell Proliferation Assessment in the BioMAP Diversity Plus: 3C Assay (AID 2283006); conditions: primary human endothelial cells (HUVEC);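 on AC50: potency may reflect either rise or fall in cell number versus DMSO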
Procedure, shortened: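 Subconfluent HUVEC (3C system) cultured with chemical; relative cell number read at 48 h by sulforhodamine B total-protein staining (0.1% SRB after 10% TCA fixation, 560 nm). Bidirectional fit relative to DMSO.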

[3] = biological target: Peroxisome proliferator-activated receptor gamma (Homo sapiens) (UniProt P37231); test: ATG_PPARg_TRANS: Attagene TRANS-FACTORIAL HepG2 Assay for human Peroxisome Proliferator-activated Receptor-gamma (PPARg) (AID 2283007; active means hit-call score of the fitted dose curve at least 0.9, where 1 is the maximum)
Peroxisome proliferator-activated receptor gamma (Homo sapiens), sequence (P37231 whole entry, looked up): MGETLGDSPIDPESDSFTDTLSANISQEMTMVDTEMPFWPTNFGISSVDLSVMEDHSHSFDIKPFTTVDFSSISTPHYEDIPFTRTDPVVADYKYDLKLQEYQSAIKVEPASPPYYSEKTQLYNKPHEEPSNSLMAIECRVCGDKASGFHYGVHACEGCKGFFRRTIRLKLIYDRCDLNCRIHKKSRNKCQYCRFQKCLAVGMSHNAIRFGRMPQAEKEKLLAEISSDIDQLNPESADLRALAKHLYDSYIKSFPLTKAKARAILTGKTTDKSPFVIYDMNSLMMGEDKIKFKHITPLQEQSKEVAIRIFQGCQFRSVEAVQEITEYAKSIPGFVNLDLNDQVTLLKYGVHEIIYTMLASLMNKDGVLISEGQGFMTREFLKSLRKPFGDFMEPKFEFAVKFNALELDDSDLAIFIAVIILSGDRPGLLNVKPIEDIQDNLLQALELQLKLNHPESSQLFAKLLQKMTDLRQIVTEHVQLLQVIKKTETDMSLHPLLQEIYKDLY
Procedure, shortened: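 Multiplexed reporter transcription units in HepG2, 24 h dosing, reporter transcripts quantified by fluorescent RT-PCR and capillary electrophoresis. Increase over DMSO scored.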

[4] = biological target: human Retinoic Acid Receptor gamma (RARg), RARG (gene 5916) (UniProt P13631); test: ATG_RARg_TRANS: Attagene TRANS-FACTORIAL HepG2 Assay for human Retinoic Acid Receptor gamma (RARg) (AID 2283009; active means hit-call score of the fitted dose curve at least 0.9, where 1 is the maximum)
human Retinoic Acid Receptor gamma (RARg), RARG (gene 5916), sequence (P13631 whole entry, looked up, the tested form may be a part): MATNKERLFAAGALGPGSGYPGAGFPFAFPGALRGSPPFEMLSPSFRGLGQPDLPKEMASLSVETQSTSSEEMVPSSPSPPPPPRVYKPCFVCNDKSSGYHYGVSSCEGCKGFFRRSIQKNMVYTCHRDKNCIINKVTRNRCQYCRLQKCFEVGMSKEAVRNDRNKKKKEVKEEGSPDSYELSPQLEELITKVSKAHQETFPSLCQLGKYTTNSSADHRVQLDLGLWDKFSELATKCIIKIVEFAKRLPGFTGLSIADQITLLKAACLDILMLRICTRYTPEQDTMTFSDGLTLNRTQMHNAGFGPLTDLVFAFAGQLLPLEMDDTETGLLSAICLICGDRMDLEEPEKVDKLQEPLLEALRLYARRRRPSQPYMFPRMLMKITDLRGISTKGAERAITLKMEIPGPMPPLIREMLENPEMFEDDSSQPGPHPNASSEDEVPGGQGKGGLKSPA
Procedure, shortened: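 HepG2 transiently transfected with GAL4-UAS reporter units and chimeric NR-Gal4 constructs; 24 h compound exposure. Reporter mRNA quantified by RT-PCR, FAM labeling, HpaI digestion and capillary electrophoresis; gain-of-signal versus DMSO.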

[5] = biological target: human Thyroid Receptor alpha (THRa1), THRA (gene 7067) (UniProt P10827); test: ATG_THRa1_TRANS: Attagene TRANS-FACTORIAL HepG2 Assay for human Thyroid Receptor alpha (THRa1) (AID 2283014; active means hit-call score of the fitted dose curve at least 0.9, where 1 is the maximum)
human Thyroid Receptor alpha (THRa1), THRA (gene 7067), sequence (P10827 whole entry, looked up, the tested form may be a part): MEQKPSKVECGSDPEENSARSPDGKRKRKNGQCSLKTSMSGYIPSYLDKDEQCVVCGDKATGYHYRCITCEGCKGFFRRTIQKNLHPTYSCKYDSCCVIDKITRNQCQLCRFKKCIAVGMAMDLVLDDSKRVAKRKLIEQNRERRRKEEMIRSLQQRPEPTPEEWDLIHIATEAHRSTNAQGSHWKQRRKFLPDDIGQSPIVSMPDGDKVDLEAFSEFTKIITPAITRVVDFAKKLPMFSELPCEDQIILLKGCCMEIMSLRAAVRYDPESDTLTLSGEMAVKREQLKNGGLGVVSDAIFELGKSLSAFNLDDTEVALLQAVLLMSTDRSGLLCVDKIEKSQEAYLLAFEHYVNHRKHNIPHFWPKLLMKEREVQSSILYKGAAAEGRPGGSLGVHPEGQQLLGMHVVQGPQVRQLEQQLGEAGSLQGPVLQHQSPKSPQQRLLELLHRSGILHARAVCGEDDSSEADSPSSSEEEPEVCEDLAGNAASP
Procedure, shortened: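 Reporter transcript induction, read by capillary electrophoresis of 6-FAM-labelled RT-PCR products, reflects activity of a transfected THRa1-Gal4 fusion in HepG2 liver cells. Cells were dosed for 24 h; activity was fitted in the positive direction against DMSO.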

[6] = read-out: E-selectin (Homo sapiens) (UniProt P16581); test: BSK_3C_Eselectin: BioMAP Diversity Plus: 3C Assay for Eselectin Biomarker Activity (AID 2283015); conditions: primary human endothelial cells (HUVEC); actives raise or lower the signal;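 further: cell surface E-selectin protein quantified by ELISA 24 h after dosing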
Procedure, shortened: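 ELISA read-out of E-selectin on endothelial monolayers after 24 h chemical treatment. Human umbilical vein primary cells served as the system, with DMSO defining baseline activity for bidirectional fitting.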

[7] = read-out: Monocyte Chemoattractant Protein-1 (MCP1), CCL2 (gene 6347); test: BSK_3C_MCP1: BioMAP Diversity Plus: 3C Assay for Monocyte Chemoattractant Protein-1 (MCP1) Biomarker Activity (AID 2283017); conditions: primary human endothelial cells (HUVEC); actives raise or lower the signal
Procedure, shortened: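 ELISA read-out of MCP-1 from human umbilical vein endothelial cell cultures harvested 24 h post-dosing. Gain or loss of signal was fitted relative to DMSO.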

[8] = read-out: Monocyte Chemoattractant Protein-1 (MCP1), CCL2 (gene 6347); test: BSK_4H_MCP1: BioMAP Diversity Plus: 4H Assay for Monocyte Chemoattractant Protein-1 (MCP1) Biomarker Activity (AID 2283018); conditions: primary human endothelial cells (HUVEC); actives raise or lower the signal
Procedure, shortened: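 Human umbilical vein endothelial cells (4H system) exposed to chemicals for 24 h in 96-well format. MCP-1 measured by ELISA; bidirectional fitting against DMSO, with SRB total-protein staining in parallel cultures for cytotoxicity.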

[9] = read-out: Human Leukocyte Antigen - DR isotype (HLADR), HLA-DRA (gene 3122); test: BSK_3C_HLADR: BioMAP Diversity Plus: 3C Assay for Human Leukocyte Antigen - DR isotype (HLADR) Biomarker Activity (AID 2283019); conditions: primary human endothelial cells (HUVEC); actives raise or lower the signal;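 further: ELISA of cell-surface HLA-DR on HUVEC 24 h after dosing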
Procedure, shortened: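 ELISA readout of surface HLA-DR on human umbilical vein endothelium, taken 24 h after chemical treatment. Gain- and loss-of-signal were both fitted relative to DMSO.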

[10] = read-out: Interleukin-8 (IL8), CXCL8 (gene 3576); test: BSK_3C_IL8: BioMAP Diversity Plus: 3C Assay for Interleukin-8 (IL8) Biomarker Activity (AID 2283020); conditions: primary human endothelial cells (HUVEC); actives raise or lower the signal
Procedure, shortened: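 Primary human umbilical vein endothelial cells were dosed for 24 h. IL-8 was quantified by ELISA and fitted bidirectionally against DMSO. Cytotoxicity was assessed in parallel cultures by SRB staining at 560 nm.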

[11] = read-out: Monokine induced gamma interferon (MIG), CXCL9 (gene 4283); test: BSK_3C_MIG: BioMAP Diversity Plus: 3C Assay for Monokine induced gamma interferon (MIG) Biomarker Activity (AID 2283021); conditions: primary human endothelial cells (HUVEC); actives raise or lower the signal
Procedure, shortened: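 HUVEC primary endothelial cultures dosed with chemical; MIG quantified by ELISA at 24 h. Data fitted bidirectionally against DMSO control, with parallel SRB total-protein staining for cytotoxicity.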

[12] = BSK_3C_SRB: Viability Assessment in the BioMAP Diversity Plus: 3C Assay (AID 2283023); conditions: primary human endothelial cells (HUVEC);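 further: fitted both ways against DMSO so a hit may be signal rise or drop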
Procedure, shortened: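 Absorbance at 560 nm of sulforhodamine B-stained (0.1%) total protein served as a cytotoxicity readout in human umbilical vein endothelial cells, 24 h after chemical treatment. Signal was fitted bidirectionally relative to DMSO.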

[13] = BSK_3C_Vis: BioMAP Diversity Plus: 3C Assay for Morphology Visualization (AID 2283025); conditions: primary human endothelial cells (HUVEC);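 further: fitted both ways so gain or loss versus DMSO counts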
Procedure, shortened: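 Human umbilical vein endothelial cell morphology was inspected by light microscopy 24 h after chemical dosing; scored bidirectionally relative to DMSO.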

[14] = biological target: human RAR-related Orphan Receptor gamma (RORg), RORC (gene 6097) (UniProt P51449); test: ATG_RORg_TRANS: Attagene TRANS-FACTORIAL HepG2 Assay for human RAR-related Orphan Receptor gamma (RORg) (AID 2283011; active means hit-call score of the fitted dose curve at least 0.9, where 1 is the maximum)
human RAR-related Orphan Receptor gamma (RORg), RORC (gene 6097), sequence (P51449 whole entry, looked up, the tested form may be a part): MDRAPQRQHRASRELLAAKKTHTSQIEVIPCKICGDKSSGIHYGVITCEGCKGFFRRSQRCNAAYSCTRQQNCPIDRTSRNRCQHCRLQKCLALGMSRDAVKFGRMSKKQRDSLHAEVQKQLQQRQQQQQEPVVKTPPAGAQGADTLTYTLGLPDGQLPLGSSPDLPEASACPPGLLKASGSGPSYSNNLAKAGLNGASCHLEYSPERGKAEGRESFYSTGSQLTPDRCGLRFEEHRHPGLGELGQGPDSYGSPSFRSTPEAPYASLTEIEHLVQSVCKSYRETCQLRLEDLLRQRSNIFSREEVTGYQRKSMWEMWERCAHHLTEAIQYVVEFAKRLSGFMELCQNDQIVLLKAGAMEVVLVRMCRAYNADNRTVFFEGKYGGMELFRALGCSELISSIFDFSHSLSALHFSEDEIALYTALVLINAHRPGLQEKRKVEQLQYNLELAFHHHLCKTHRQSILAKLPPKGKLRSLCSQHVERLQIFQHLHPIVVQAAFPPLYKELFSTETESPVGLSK
Procedure, shortened: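 First, HepG2 liver cells were transfected with GAL4-UAS-driven reporter constructs and the RORg-Gal4 fusion. Next, they were treated with chemical for 24 h. Finally, reporter mRNA was quantified by RT-PCR and capillary electrophoresis, with upward activity fitted against DMSO.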

[15] = biological target: Retinoic acid receptor RXR-alpha (Homo sapiens) (UniProt P19793); test: ATG_RXRa_TRANS: Attagene TRANS-FACTORIAL HepG2 Assay for human Retinoid X Receptor alpha (RXRa) (AID 2283012; active means hit-call score of the fitted dose curve at least 0.9, where 1 is the maximum)
Retinoic acid receptor RXR-alpha (Homo sapiens), sequence (P19793 whole entry, looked up, the tested form may be a part): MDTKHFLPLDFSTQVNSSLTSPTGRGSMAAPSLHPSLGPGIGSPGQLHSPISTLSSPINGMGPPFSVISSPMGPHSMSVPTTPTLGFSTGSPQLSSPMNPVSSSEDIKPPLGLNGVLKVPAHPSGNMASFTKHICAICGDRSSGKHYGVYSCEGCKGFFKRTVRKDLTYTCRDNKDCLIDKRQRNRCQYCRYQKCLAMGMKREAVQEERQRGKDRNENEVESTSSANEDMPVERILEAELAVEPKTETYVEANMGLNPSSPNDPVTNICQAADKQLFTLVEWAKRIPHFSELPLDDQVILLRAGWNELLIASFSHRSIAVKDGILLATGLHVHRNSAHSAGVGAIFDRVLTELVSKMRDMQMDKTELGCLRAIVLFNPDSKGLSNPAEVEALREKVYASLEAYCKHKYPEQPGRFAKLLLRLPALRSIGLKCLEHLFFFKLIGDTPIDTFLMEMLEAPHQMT
Procedure, shortened: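 HepG2 cells transiently transfected with GAL4-UAS reporter units and chimeric RXRa-Gal4 protein, treated 24 h. Reporter mRNA measured by RT-PCR, fluorescent labelling, HpaI digestion and capillary electrophoresis. Induction fitted against DMSO.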

[16] = read-out: Interleukin-1 alpha (IL1a), IL1A (gene 3552); test: BSK_BE3C_IL1a: BioMAP Diversity Plus: BE3C Assay for Interleukin-1 alpha (IL1a) Biomarker Activity (AID 2283016); conditions: primary human bronchial epithelial cells; actives raise or lower the signal
Procedure, shortened: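 Human primary bronchial epithelial cells, 24 h chemical exposure; IL-1a quantified by ELISA, fitted bidirectionally against DMSO. Cytotoxicity assessed in parallel by SRB total-protein staining at the time of measurement.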

[17] = read-out: Matrix Metallopeptidase 1 (MMP1), MMP1 (gene 4312); test: BSK_BE3C_MMP1: BioMAP Diversity Plus: BE3C Assay for Matrix Metallopeptidase 1 (MMP1) Biomarker Activity (AID 2283024); conditions: primary human bronchial epithelial cells; actives raise or lower the signal
Procedure, shortened: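 Human primary bronchial epithelial cells (BE3C system) dosed for 24 h; MMP-1 quantified by ELISA. Bidirectional fit against DMSO; cytotoxicity tracked in parallel cultures by SRB total-protein staining.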

[18] = biological target: human Vitamin D Receptor (VDR), VDR (gene 7421) (UniProt P11473); test: ATG_VDR_TRANS: Attagene TRANS-FACTORIAL HepG2 Assay for human Vitamin D Receptor (VDR) (AID 2283022; active means hit-call score of the fitted dose curve at least 0.9, where 1 is the maximum)
human Vitamin D Receptor (VDR), VDR (gene 7421), sequence (P11473 whole entry, looked up, the tested form may be a part): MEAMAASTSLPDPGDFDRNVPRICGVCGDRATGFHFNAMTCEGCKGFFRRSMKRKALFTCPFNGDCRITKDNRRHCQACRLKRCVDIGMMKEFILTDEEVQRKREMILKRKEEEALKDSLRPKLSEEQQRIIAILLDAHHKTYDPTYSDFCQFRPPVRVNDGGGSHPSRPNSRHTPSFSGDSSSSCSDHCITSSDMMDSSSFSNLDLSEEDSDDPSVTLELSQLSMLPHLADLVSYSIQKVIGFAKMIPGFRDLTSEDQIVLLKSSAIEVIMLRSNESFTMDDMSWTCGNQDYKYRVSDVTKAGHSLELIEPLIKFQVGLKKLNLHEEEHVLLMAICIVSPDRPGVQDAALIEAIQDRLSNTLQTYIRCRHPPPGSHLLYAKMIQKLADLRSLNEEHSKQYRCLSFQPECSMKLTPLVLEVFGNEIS
Procedure, shortened: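 Steps: transfect HepG2 with GAL4-UAS-driven reporter constructs; dose compounds 24 h; isolate RNA, reverse-transcribe, PCR-amplify with 6-FAM-labelled primer extension and HpaI digestion; quantify fragments by capillary electrophoresis relative to DMSO.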

[19] = biological target: human Retinoid X Receptor beta (RXRb), RXRB (gene 6257) (UniProt P28702); test: ATG_RXRb_TRANS: Attagene TRANS-FACTORIAL HepG2 Assay for human Retinoid X Receptor beta (RXRb) (AID 2283013; active means hit-call score of the fitted dose curve at least 0.9, where 1 is the maximum)
human Retinoid X Receptor beta (RXRb), RXRB (gene 6257), sequence (P28702 whole entry, looked up, the tested form may be a part): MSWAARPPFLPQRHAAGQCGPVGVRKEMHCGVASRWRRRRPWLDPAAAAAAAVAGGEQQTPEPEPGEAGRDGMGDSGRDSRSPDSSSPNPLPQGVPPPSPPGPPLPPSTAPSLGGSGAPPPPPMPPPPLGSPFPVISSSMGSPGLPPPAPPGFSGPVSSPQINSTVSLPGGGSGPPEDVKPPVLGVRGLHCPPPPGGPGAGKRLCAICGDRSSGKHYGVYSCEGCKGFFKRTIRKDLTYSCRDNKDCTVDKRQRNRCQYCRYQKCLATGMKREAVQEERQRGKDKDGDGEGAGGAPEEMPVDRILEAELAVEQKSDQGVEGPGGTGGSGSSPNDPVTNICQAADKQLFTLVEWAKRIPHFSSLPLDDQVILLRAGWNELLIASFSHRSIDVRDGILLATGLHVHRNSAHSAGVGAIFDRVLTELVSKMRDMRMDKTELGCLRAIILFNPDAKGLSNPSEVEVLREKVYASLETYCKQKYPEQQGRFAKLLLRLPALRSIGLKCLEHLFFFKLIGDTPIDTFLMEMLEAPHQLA
Procedure, shortened: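 HepG2 cells were transiently transfected with multiplexed GAL4-UAS reporters and a chimeric RXRb-Gal4 construct, then exposed for 24 h. Reporter mRNA was quantified by RT-PCR, FAM labeling, HpaI digestion and capillary electrophoresis; gain of signal was scored against DMSO.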

E-selectin (Homo sapiens), sequence (P16581 whole entry, looked up): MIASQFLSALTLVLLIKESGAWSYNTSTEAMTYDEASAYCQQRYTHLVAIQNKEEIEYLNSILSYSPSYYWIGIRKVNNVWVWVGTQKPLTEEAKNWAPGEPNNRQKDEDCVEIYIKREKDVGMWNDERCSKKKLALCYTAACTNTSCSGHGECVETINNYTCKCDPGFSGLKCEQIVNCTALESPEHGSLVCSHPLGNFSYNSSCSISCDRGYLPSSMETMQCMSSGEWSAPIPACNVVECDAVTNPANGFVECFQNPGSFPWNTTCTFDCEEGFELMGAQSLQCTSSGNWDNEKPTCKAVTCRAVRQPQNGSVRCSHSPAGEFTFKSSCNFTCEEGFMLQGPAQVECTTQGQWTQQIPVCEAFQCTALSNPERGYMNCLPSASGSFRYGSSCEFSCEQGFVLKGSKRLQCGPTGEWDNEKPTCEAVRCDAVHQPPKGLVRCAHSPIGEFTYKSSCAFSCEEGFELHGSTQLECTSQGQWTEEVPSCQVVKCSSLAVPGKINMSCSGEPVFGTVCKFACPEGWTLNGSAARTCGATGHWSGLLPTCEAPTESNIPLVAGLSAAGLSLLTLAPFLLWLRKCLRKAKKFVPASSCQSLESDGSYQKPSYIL

SMILES	outcome [1]	outcome [2]	outcome [3]	outcome [4]	outcome [5]	outcome [6]	outcome [7]	outcome [8]	outcome [9]	outcome [10]	outcome [11]	outcome [12]	outcome [13]	outcome [14]	outcome [15]	outcome [16]	outcome [17]	AC50 [2]	outcome [18]	outcome [19]
O=P(OCCCl)(OCCCl)OCCCl	inactive	inactive	inactive	inactive	inactive	inactive	inactive	inactive	inactive	inactive	inactive	inactive	inactive							
Nc1ccc(Oc2ccc(N)cc2)cc1	inactive	inactive	inactive	inactive		inactive	inactive	inactive	inactive	inactive	inactive	inactive	inactive	inactive	inactive	inactive	inactive			
Cc1ccc(N=C=O)cc1N=C=O	inactive			inactive		inactive	inactive	inactive	inactive	inactive	inactive	inactive	inactive	inactive		inactive	inactive	13.9 µM (active)	inactive	
O=Cc1ccco1	inactive	inactive		inactive		inactive	inactive	inactive	inactive	inactive	inactive	inactive	inactive	inactive	inactive				inactive	inactive
